Screens as filed in PubChem BioAssay.
Only some compounds are listed: those with a hit (about 3.4% of all), similar ones and a draw of the others.
TEAD-YAP block – TEAD-YAP interaction inhibition | inhibition, % at 9.12 µM | HEK-TIYL cells, TEAD-Gal4/YAP UAS-luciferase luminescence | AID 1259422 | 1.4% of 640,000 active; in the data active = inhibition above about 32%;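 also: 0% = median of test compound wells and 100% = reference inhibitor wells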
GPR151 ag – activates the human receptor GPR151; activation, % at 11.2 µM; Q8TDV0; PathHunter beta-arrestin GPR151 cells, luminescence; 1% of 650,000 active; in the data active = activation above about 4.9%;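 also: 0% = median of compound wells and 100% = cells with positive control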
MITF primary – blocks human microphthalmia-associated transcription factor. AID 1259374. AlphaScreen MITF homodimerization, bead proximity signal. 0.91% of 650,000 active. inhibition, % at 2.6 µM. O75030; in the data active = inhibition above about 50%;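 also: 0% = vehicle wells with protein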
Target sequence (O75030 whole entry, looked up): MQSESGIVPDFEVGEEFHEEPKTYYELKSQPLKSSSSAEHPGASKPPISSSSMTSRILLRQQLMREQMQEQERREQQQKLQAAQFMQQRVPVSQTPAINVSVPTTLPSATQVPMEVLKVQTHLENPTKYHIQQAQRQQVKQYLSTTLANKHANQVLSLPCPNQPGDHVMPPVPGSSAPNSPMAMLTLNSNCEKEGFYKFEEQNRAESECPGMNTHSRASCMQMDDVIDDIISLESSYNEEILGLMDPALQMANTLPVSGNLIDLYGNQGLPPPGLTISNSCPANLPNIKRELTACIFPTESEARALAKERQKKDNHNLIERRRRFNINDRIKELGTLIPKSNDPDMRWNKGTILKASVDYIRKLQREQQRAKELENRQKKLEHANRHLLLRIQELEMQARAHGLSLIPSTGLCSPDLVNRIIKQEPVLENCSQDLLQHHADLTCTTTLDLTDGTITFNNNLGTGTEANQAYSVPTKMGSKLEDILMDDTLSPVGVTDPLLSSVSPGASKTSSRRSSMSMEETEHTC
FBW7 activator – human FBW7 E3 ligase activation, primary screen; Q969H0; AlphaScreen FBW7–phospho-cyclin E peptide binding, activator screen; normalized activity (activation), % at 26.1 µM; 0.13% of 650,000 active; in the data active = normalized activity above about 1.9%;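 also: purified mutant Fbw7 with reduced substrate affinity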
MITF confirm – confirmation of human MITF inhibitors; AlphaScreen MITF homodimerization, biotin/His-MITF beads; 16% of 4,700 active; inhibition, % at 2.6 µM; shares compounds with MITF primary;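 active = inhibition above a cutoff derived from the DMSO control wells, cut at about 28% in these data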;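 also: 0% = MITF dimer wells with DMSO only; inhibitors lower the bead chemiluminescence by keeping MITF from dimerizing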
AS interf DR – optically interferes with AlphaScreen signal in dose response | shares compounds with MITF primary | AlphaScreen optical interference counterscreen, cell-free | IC50, µM | 6% of 480 active; call rule not given here
AS interf ctr – counter-screen: compounds optically interfering with AlphaScreen | LysRS AlphaScreen counterscreen, signal interference, triplicate | shares compounds with MITF primary | 7.6% of 4,700 active | inhibition, % at 2.6 µM;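 active = inhibition above a cutoff derived from the DMSO control wells, cut at about 30% in these data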
Numbers without * were called inactive; . = no result given.

SMILES	TEAD-YAP block	GPR151 ag	MITF primary	FBW7 activator	MITF confirm	AS interf ctr	others
COc1ccc(C(=O)NCC(=O)NCC(=O)OCc2ccccc2)cc1	5	1	54*	0	8	6
Cc1cc(OCCN2CCNCC2)cc(C(C)C)c1	-3	2	66*	0	-2	20
N#C/C(=C\c1nn(-c2ccccc2)c(N)c1C#N)c1ccco1	-57	0	59*	0	83*	-6	AS interf DR=>6.5
CCOC(=O)CCNC(C)C1COc2ccccc2O1 (stereo not drawn)	4	1	51*	0	11	13
COC(=O)c1cnn2c(C(F)(F)F)cc(-c3ccc(C)cc3)nc12	-10	0	-4	0	.	.
CC(NC(=O)c1cnccn1)c1nc(-c2ccncc2)n[nH]1 (stereo not drawn)	6	-1	2	0	.	.
Cc1cccc(NC(=O)CSc2ccc(-c3ccccn3)nn2)c1	-3	-3	57*	0	76*	99*
CS(=O)(=O)c1ccc2nc(NC(=O)COc3ccc(Cl)cc3Cl)sc2c1	-1	-1	74*	0	10	7
COc1cccc(CN2CCN(Cc3cccc(Br)c3)CC2)c1OC	1	0	70*	0	5	3
Cc1ccc(CN2CCN(CCCc3ccccc3)CC2)cc1	6	2	66*	0	-13	-2
Fc1ccc(C2=NC3(CCCCC3)NC2=S)cc1	0	3	-8	0	.	.
CCS(=O)(=O)N1CCN(C(=O)c2cc(OC)c(OC)c(OC)c2)CC1	6	0	6	0	.	.
O=[N+]([O-])c1cc2c(cc1CN1CCN(CCO)CC1)OCO2	-1	-1	18	0	.	.
CN1[C@@H](C(=O)Nc2cc(Cl)ccc2O)C[C@@H](c2cccs2)NS1(=O)=O	14	0	70*	0	9	6
Cc1ncc(CO)c(/C=N/NC(=O)c2ccc([N+](=O)[O-])cc2Cl)c1O	10	-1	67*	0	13	96*
COc1ccccc1NC(=S)NCCCn1ccnc1	6	1	79*	0	-1	2
CCn1c2ccccc2c2cc(CN3CCCC(O)C3)ccc21 (stereo not drawn)	3	0	25	0	.	.
Oc1ccc(/C=N/N=C2\CCCc3nonc32)c(O)c1	22	-2	8	0	.	.
O=C(NCCOc1ccccc1)c1ccc(-c2ccc(N3CCOCC3)nc2)s1	-32	-12	80*	0	3	2
COCCn1c(C)cc(C(=O)COC(=O)c2cccc(Oc3ccccc3)c2)c1C	-13	-1	0	0	.	.
c1ccc(-c2nnc(-c3ccccc3)o2)cc1	-34	-7	2	0	.	.
Cc1ccc(C)c(CN2CCN(CCOCCO)CC2)c1	-1	-1	81*	0	17	8
CCC(CC)C(=O)Nc1cc([N+](=O)[O-])ccc1OC	-5	-1	1	0	.	.
COc1cccc(OC)c1C(=O)Nc1c(C)n(C)n(-c2ccccc2)c1=O	2	2	-5	0	.	.
O=C(Nc1ccc(-c2nc3cc(NC(=O)c4ccco4)ccc3o2)cc1)c1ccco1	-24	1	10	0	.	.
SMILES	TEAD-YAP block	GPR151 ag	MITF primary	FBW7 activator	MITF confirm	AS interf ctr	others
CN1CCN(CCCNC(=O)c2cc3c(-c4ccc(Cl)cc4)nn(C)c3s2)CC1	-5	2	14	1	.	.
CC(O)c1nc2ccccc2n1Cc1ccc(F)cc1 (stereo not drawn)	5	2	10	-1	.	.
O=[N+]([O-])c1cccc(CN2CCN(S(=O)(=O)c3ccc(Cl)cc3)CC2)c1	3	-1	64*	0	13	16
CC(C(=O)N1CCCC1)N1CCN(C(c2ccccc2)c2ccccc2)CC1 (stereo not drawn)	1	-2	85*	0	5	15
COc1ccc(/C=C(\NC(=O)c2ccc(OC)cc2)C(=O)Nc2ccc(C(C)=O)cc2)cc1	-4	1	4	0	.	.
COc1ccc(CN2CCN(C3CC4CCC3C4)CC2)cc1 (stereo not drawn)	-5	0	77*	1	1	1
COc1ccc(OCC2c3cc(OC)c(OC)cc3CCN2C(=O)c2ccc([N+](=O)[O-])cc2)cc1 (stereo not drawn)	-11	0	-17	0	.	.
CC(C)C(C)NC(=O)Cn1nc(C(=O)O)c2ccccc2c1=O (stereo not drawn)	-4	1	3	0	.	.
CN1CCN(Cc2cc([N+](=O)[O-])c(O)c3ncccc23)CC1	2	1	97*	-1	105*	101*
Nc1cc(Nc2ccccc2CO)c(C(F)(F)F)cn1	5	0	-6	0	.	.
CC(C)(C)C(=O)NCCNc1ccc(Cl)cc1[N+](=O)[O-]	-1	3	87*	0	-4	-3
O=C1CCCN1C(=O)CN1CCCCC1	6	-1	52*	0	14	13
Clc1cccc(Cl)c1OCCCn1ccnc1	-2	1	52*	0	1	1
O=C(CC1C(=O)NCCN1Cc1ccc2ccccc2c1)NC1Cc2ccccc2C1 (stereo not drawn)	6	1	-1	0	.	.
CCOC(=O)c1[nH]c(C)c(C(=O)Nc2cccc(OC)c2)c1C	-3	1	14	0	.	.
Cn1c2c(c(=O)n(C)c1=O)C(c1ccccc1)C1=C(CC(C)(C)CC1=O)N2 (stereo not drawn)	10	3	10	0	.	.
O=C(NC1CCCCC1)C(c1ccccc1)N(CC1CCCO1)C(=O)c1csnn1 (stereo not drawn)	-1	2	-2	0	.	.
CCCCCC(O)(CCCCC)C(=O)NN1CCCCC1	-1	1	72*	0	-3	-1
COc1cc(/C=C/c2c([N+](=O)[O-])c(=O)n(C)c(=O)n2C)cc(OC)c1OC	2	1	10	0	.	.
CCc1ccc(CN2CCN(Cc3ccc(F)cc3)C(CCO)C2)o1 (stereo not drawn)	-5	1	3	0	.	.
CC(C)N1CCN(C(=O)c2ccco2)CC1	3	0	51*	0	2	1
COc1ccccc1CNC(=O)C(C)(C)Oc1ccc(Cl)cc1	-2	1	7	0	.	.
CC(NCc1ccc([N+](=O)[O-])cc1)C1COc2ccccc2O1 (stereo not drawn)	-6	0	62*	0	-12	-6
O=C1N[C@H](Cc2ccc(O)cc2)C(=O)N2CCN(C(=O)NC3CCCCC3)C[C@H]12	7	0	76*	0	70*	-9	AS interf DR=>6.5
FC(F)(F)c1ccccc1CN1CCN(Cc2ccncc2)CC1	4	1	71*	0	-1	-4
Cc1ccccc1CN1CCC(CN)CC1	11	0	-4	0	.	.
CCCCS(=O)(=O)C1CCCCC1OC(=O)CCN1CCCCC1 (stereo not drawn)	9	-2	51*	0	15	0
